Among the test systems are NCI-H23 lung; NCI-H226 lung; NCI-H322M lung; HOP-62 NSCLC; NCI-H460 lung; HOP-92 NSCLC; A549/ATCC NSCLC; 786-0 renal; COLO 205 colon; NCI-H522 lung.
What all share (experiment): NCI-60 one-dose screen, 48 h (100 = growth as untreated, 0 = no growth, -100 = all killed)
Common to all, as to conditions: 10 µM unless noted

About 83,000 compounds went through this panel and 20% of them were active in at least one assay; those are over-represented in the sample as a whole.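 Compound tested at a single concentration for 48 hours in 96-well plates; a percent growth value below 10 was scored as active.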 Values without a mark were called inactive. The source made the active and inactive calls.

In the case of `COc1ccc(C(=O)c2cc(OC)c(OC)c(OC)c2)cc1/C=C/C(=O)c1cc(OC)c(OC)c(OC)c1`, the growth is 79.9% with NCI-H23 lung; 89.5% in the experiment with NCI-H226 lung; 91.2% with NCI-H322M lung; 117% in the experiment on HOP-62 NSCLC; 83.7% in the experiment on NCI-H460 lung; 83.8% in the experiment on HOP-92 NSCLC. In addition, the growth in the experiment with A549/ATCC NSCLC was 92.9%; in the experiment with 786-0 renal, 104%; in the experiment on COLO 205 colon it was 95.5%.
On to `CC(Cc1ccco1)C(=O)NC(N)=O` (stereo unspecified), for which the growth was 97.4% in the experiment on NCI-H23 lung; 95.8% with NCI-H226 lung; 99.2% in the experiment on NCI-H322M lung; 106% in the experiment with HOP-62 NSCLC; 107% with NCI-H460 lung; 109% with HOP-92 NSCLC. Also, the growth in the experiment on A549/ATCC NSCLC is 91.9%; in the experiment with 786-0 renal, 103%; in the experiment with COLO 205 colon, 120%.
For `O=C1OC(c2ccc(Cl)c(Cl)c2)=C/C1=C/c1cccc([N+](=O)[O-])c1`, the growth was 88.1% with NCI-H23 lung; 86.3% in the experiment on NCI-H226 lung; 102% with NCI-H322M lung; 94.2% with HOP-62 NSCLC; 94.3% in the experiment with HOP-92 NSCLC; 90.9% with NCI-H522 lung. The growth is 97.4% with A549/ATCC NSCLC, 105% with 786-0 renal and 108% in the experiment on COLO 205 colon.
As for `Cc1cc(N2CCN(C)CC2)nc(N(CCNc2ccnc3cc(Cl)ccc23)Cc2ccco2)n1`, the growth in the experiment with NCI-H23 lung is 57.5%; in the experiment with NCI-H226 lung, 92.9%; in the experiment with NCI-H322M lung it was 51%; in the experiment with HOP-62 NSCLC, 26.8%; with HOP-92 NSCLC it was 49.2%; with NCI-H522 lung it was 53.7%. Further, the growth with A549/ATCC NSCLC is 41.4%; in the experiment with 786-0 renal, 32.6%; in the experiment with COLO 205 colon it was -5.82% (active).
Regarding `Cn1cc(-c2nc(-c3c[nH]c4ncccc34)cs2)c2cc(Cl)ccc21`, the growth was 69.5% in the experiment on NCI-H23 lung; 81.8% in the experiment on NCI-H226 lung; 47.8% in the experiment with NCI-H322M lung; 86% in the experiment with HOP-62 NSCLC; 40.4% with HOP-92 NSCLC; 52.2% in the experiment on NCI-H522 lung. Besides, the growth in the experiment with A549/ATCC NSCLC was 43%; with 786-0 renal, 46.2%; with COLO 205 colon, 80.2%.
In the case of `N#Cc1cnc2cc(OC[C@@H](O)CO)c(NC(=O)C3CCCC3)cc2c1Nc1ccc(OCc2cccc(F)c2)c(Cl)c1`, the growth was 13.6% in the experiment with NCI-H23 lung; 38.5% in the experiment with NCI-H226 lung; 35.7% in the experiment with NCI-H322M lung; -51.9% (active) in the experiment on HOP-62 NSCLC; -37.2% (active) in the experiment with HOP-92 NSCLC; -58.5% (active) in the experiment on NCI-H522 lung. The growth in the experiment with A549/ATCC NSCLC is 47.9%; in the experiment on 786-0 renal, 43.6%; with COLO 205 colon it was 49.6%.
As for `COc1ccc(/C=C(\C#N)c2cc3ccccc3n2S(C)(=O)=O)cc1`, the growth with NCI-H23 lung is 89.8%; in the experiment with NCI-H226 lung it was 89.7%; in the experiment on NCI-H322M lung it was 99.6%; in the experiment on HOP-62 NSCLC, 91.5%; in the experiment on HOP-92 NSCLC it was 86.5%; with NCI-H522 lung it was 73.5%. The growth was 104% in the experiment on A549/ATCC NSCLC, 99.9% in the experiment with 786-0 renal and 111% in the experiment with COLO 205 colon.
Take `Clc1ccc2c(NCCNc3nc(-c4ccccc4)cc(-c4ccccc4)n3)ccnc2c1`: the growth was -47.3% (active) in the experiment on NCI-H23 lung; -56.2% (active) with NCI-H226 lung; -10.5% (active) with NCI-H322M lung; -73.6% (active) with HOP-62 NSCLC; -66.8% (active) in the experiment on HOP-92 NSCLC; -69.9% (active) with NCI-H522 lung. The growth in the experiment on A549/ATCC NSCLC is -75.2% (active); in the experiment on 786-0 renal, -90.8% (active); with COLO 205 colon, -72.2% (active).
With `C#Cc1cccc(NC(=O)C2CCCN(C(=O)CCl)C2)c1` (stereo unspecified), the growth in the experiment with NCI-H23 lung is -27% [8.25 µM] (active); in the experiment with NCI-H226 lung, 1.82% [8.25 µM] (active); in the experiment on NCI-H322M lung, 111% [8.25 µM]; in the experiment on HOP-62 NSCLC it was 87.8% [8.25 µM]; in the experiment with HOP-92 NSCLC it was 98.3% [8.25 µM]; with NCI-H522 lung it was -53.6% [8.25 µM] (active). Further, the growth in the experiment on A549/ATCC NSCLC was 86.1% [8.25 µM]; in the experiment on 786-0 renal, 89.5% [8.25 µM]; in the experiment with COLO 205 colon, 27.2% [8.25 µM].
As for `CN1CCN(c2nc(-c3csc(-c4cccs4)n3)cc3ccccc23)CC1`, the growth is 79.1% in the experiment with NCI-H23 lung; 94.5% in the experiment on NCI-H226 lung; 81% in the experiment on NCI-H322M lung; 68.3% in the experiment with HOP-62 NSCLC; 23% in the experiment on HOP-92 NSCLC; 70.7% with NCI-H522 lung. Moreover, the growth with A549/ATCC NSCLC was 47.9%; with 786-0 renal, 48.1%; in the experiment with COLO 205 colon it was -51.1% (active).
`CN1CCN(c2nc(-c3cccc4ccccc34)nc3sc4c(c23)CCCCCC4)CC1`: the growth is 92.2% in the experiment with NCI-H23 lung; 74.4% in the experiment with NCI-H226 lung; 104% with NCI-H322M lung; 75.4% in the experiment on HOP-62 NSCLC; -0.421% (active) in the experiment on HOP-92 NSCLC; 88.7% in the experiment on NCI-H522 lung. For the same molecule, the growth with A549/ATCC NSCLC was 95.5%; in the experiment with 786-0 renal it was 87.7%; in the experiment with COLO 205 colon it was 91.7%.
Turning to `CC(CNc1nc(Nc2ccc(Cl)c(Cl)c2)nc(C(Cl)(Cl)Cl)n1)N(C)C` (stereo unspecified), the growth in the experiment on NCI-H23 lung was 14.2%; in the experiment with NCI-H226 lung it was 40.8%; in the experiment on NCI-H322M lung, 27.6%; in the experiment with HOP-62 NSCLC, -68.4% (active); in the experiment on HOP-92 NSCLC it was -17.7% (active); in the experiment on NCI-H522 lung it was -86.8% (active). Further, the results for the growth in the experiment on A549/ATCC NSCLC, in the experiment with 786-0 renal and with COLO 205 colon were 4.96% (active), -77.3% (active) and -77.7% (active), respectively.
Turning to `Cn1cc(-c2nc(-c3c[nH]c4ncccc34)cs2)c2cc(F)ccc21`, the growth was 40.8% in the experiment with NCI-H23 lung; 62.3% in the experiment with NCI-H226 lung; 35.1% in the experiment with NCI-H322M lung; 65.3% in the experiment on HOP-62 NSCLC; 24.6% with NCI-H460 lung; 13.3% in the experiment with HOP-92 NSCLC. In addition, the values for the growth in the experiment with A549/ATCC NSCLC, in the experiment on 786-0 renal and in the experiment on COLO 205 colon were 36.3%, 41.3% and 49.4%, respectively.
Turning to `COc1cccc(-c2nn(-c3ccccc3)cc2-c2ccnc(NCCNS(=O)(=O)c3ccc(Cl)cc3)c2)c1`, the growth was 32% in the experiment with NCI-H23 lung; 41.8% in the experiment with NCI-H226 lung; 63.8% in the experiment with NCI-H322M lung; 53.5% with HOP-62 NSCLC; 7.77% (active) with HOP-92 NSCLC; 12.4% in the experiment with NCI-H522 lung. For the same molecule, the growth is 27.4% in the experiment with A549/ATCC NSCLC, 40.3% in the experiment on 786-0 renal and 4.94% (active) with COLO 205 colon.

(Values after PubChem BioAssay (NCI).)
